Source: PubChem
miR-21 reporter = qHTS Assay for Modulators of miRNAs and/orActivators of miR-21; 340,000 tested, under 10 active; HeLa miR-21 FLuc reporter, luciferase, 48 h; AID 2288, 2010; Potency, µM (top dose mostly 38.3 µM), without a hit: top-dose activity change, positive = activation, most hits filed as activators;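 note: % of control where 0% means no effect; miR-21 action dims this reporter so a rising signal means less miR-21 action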
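HeLa miR-21-FLuc reporter line, endogenous miR-21; 2000 cells/well in DMEM/10% FBS; compound titration up to ~40uM final, 48 h, 37 degree Celsius; luciferase detection reagent, 15 min lysis, CCD luminescence.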
G9a inh = qHTS Assay for Inhibitors of Histone Lysine Methyltransferase G9a. AID 504332, 2011. Potency, µM (series often up to 102 µM), for inactives: top-dose activity, negative = inhibition, most hits filed as inhibitors. 350,000 tested, 8.8% active. G9a H3K9 monomethylation, AlphaScreen, 2 h. Histone-lysine N-methyltransferase EHMT2 (Homo sapiens), Q96KQ7; note: potency is the fitted concentration of half-maximal effect; % is set by controls: 0 for no effect and ±100 for the full control effect; nearly all actives have a fitted effect of over 75% in size
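Step 1: enzyme (final 20 nM) with compound, 15 min RT. Step 2: substrate peptide 500 nM and SAM 20 uM, 2 h RT. Step 3: anti-H3K9me1 antibody and AlphaScreen beads, 10 min, then plate read.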
JMJD2E inh = qHTS Assay for Inhibitors of Human Jumonji Domain Containing 2E (JMJD2E) | Lysine-specific demethylase 4E (Homo sapiens), B2RXH2 | 230,000 tested, 1.6% active | JMJD2E catalytic domain, FDH-coupled NADH fluorescence (FDH is formaldehyde dehydrogenase) | Potency, µM (highest dose often 57.1 µM), for inactives: at the highest dose activity change, negative = inhibition, actives largely listed as inhibitors; active = well fitted inhibition curve with a large enough effect, not every such curve was filed as active; inconclusive = small, poorly fitted or top-dose-only effect, or another doubt; inactive = no such curve, though single readings can be large or run the other way;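 note: potency is the fitted concentration of half-maximal effect; 0% = wells with enzyme and -100% = buffer wells without enzyme; nearly all actives have a fitted effect of over 50% in size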
Lamin A splicing = qHTS Assay for Modulators of Lamin A Splicing; HeLa LMNA splicing GFP/RFP minigene ratio, 48 h; 200,000 tested, 0.01% active; Potency, µM (series often up to 46.1 µM), for inactives: top-dose ratio change, negative = inhibition, hits mostly inhibitors; active = well fitted inhibition curve with a large enough effect in the signal ratio, with a control signal flat, not every such curve was filed as active; inconclusive = small, poorly fitted or top-dose-only effect, or effect the other way, or a change in a side signal; the % refers to the signal ratio; note: potency is the fitted concentration of half-maximal effect; % is set by controls: 0 for no effect and ±100 for the full control effect
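Read-out is the ratio of GFP to DsRed2 object intensity, acquired by 488 nm laser-scanning cytometry on HeLa lamin A-EGFP minigene reporter cells. Compound incubation 48 hrs at 37 °C in Opti-MEM with 2% FBS; DMSO 0.5% final.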
Sfp PPTase inh = qHTS Assay for Inhibitors of Bacillus subtilis Sfp phosphopantetheinyl transferase (PPTase); 4'-phosphopantetheinyl transferase ffp (Bacillus subtilis), Q9F4F7; Biochemical Sfp PPTase activity, qHTS; Potency, µM, for inactives: largest response in the series, negative = inhibition, hits mostly inhibitors; 310,000 tested, 3.5% active; AID 1490, 2009;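 note: the enzyme is Sfp with the accession as filed and its product quenches rhodamine fluorescence; potency is the fitted concentration of half-maximal effect; 0% = enzyme reaction without inhibitor and -100% = no enzyme wells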
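Fluorescence-quenching assay: 15 nM Sfp-PPTase preincubated 15 min at room temperature with compound, then 5 uM rhodamine-CoA and 12.5 uM BHQ-2-labelled YbbR peptide added. Fluorescence (ex 525/em 598 nm) read at start and after 30 min; difference gives rate.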
ALDH1A1 inh = qHTS Assay for Inhibitors of Aldehyde Dehydrogenase 1 (ALDH1A1); 220,000 tested, 7.3% active; Purified ALDH1A1, NADH fluorescence, propionaldehyde substrate; Potency, µM (highest dose often 75.3 µM), without a hit: top-dose activity, negative = inhibition, hits mostly inhibitors; Aldehyde dehydrogenase 1A1 (Homo sapiens), P00352; AID 1030, 2008; active = well fitted inhibition curve with a large enough effect, not every such curve was filed as active; inconclusive = small, poorly fitted or top-dose-only effect, or another doubt; inactive = no such curve, though single readings can be large or run the other way;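 note: potency is the fitted concentration of half-maximal effect; plate controls were no enzyme wells and a reference inhibitor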
Target sequence (P00352 whole entry, looked up): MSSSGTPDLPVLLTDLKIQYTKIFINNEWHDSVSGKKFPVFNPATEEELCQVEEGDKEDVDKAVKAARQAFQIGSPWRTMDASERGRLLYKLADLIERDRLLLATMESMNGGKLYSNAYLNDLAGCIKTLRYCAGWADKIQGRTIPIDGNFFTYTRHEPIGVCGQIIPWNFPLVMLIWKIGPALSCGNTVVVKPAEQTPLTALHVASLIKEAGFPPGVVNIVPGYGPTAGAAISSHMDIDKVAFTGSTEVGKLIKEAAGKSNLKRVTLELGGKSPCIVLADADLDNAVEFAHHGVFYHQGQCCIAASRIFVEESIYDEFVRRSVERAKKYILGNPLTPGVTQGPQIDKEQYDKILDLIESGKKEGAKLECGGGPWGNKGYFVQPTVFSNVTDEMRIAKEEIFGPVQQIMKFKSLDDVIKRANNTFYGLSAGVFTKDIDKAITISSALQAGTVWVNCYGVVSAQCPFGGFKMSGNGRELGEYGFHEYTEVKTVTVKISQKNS
Numbers without * were called inactive; [ ] = dose if it differs, or a comment. Most compounds without a hit are left out; they make up all but 13% or so of the library. Unless noted, calls come from the whole dose curve; as a rule, active = well fitted curve in the direction sought with a large enough effect; inconclusive = small, poorly fitted or top-dose-only effect, or another doubt; inactive = no such curve, though single readings can be large; an effect the other way counts as inactive or inconclusive.

O=C1C=C(c2ccccc2)C(=O)N1Nc1ccccc1 was read as miR-21 reporter inconclusive, G9a inh 8.9µM*, JMJD2E inh 8%, Lamin A splicing -11%, Sfp PPTase inh 10µM* and ALDH1A1 inh 22µM*.
Screening COc1ccc(CN2CCN(C(c3ccc(F)cc3)c3ccc(F)cc3)CC2)c(OC)c1OC returned G9a inh -42%[59 µM], Lamin A splicing inconclusive and Sfp PPTase inh inconclusive.
COc1ccc(NC2CCCN(C(=O)CCOc3ccccc3)C2)cc1 (stereo not given) was read as miR-21 reporter -3% and Sfp PPTase inh 14%.
For Cc1cc(-c2nn(-c3ccccc3F)cc2CNCCc2cnc[nH]2)c(C)s1 the results were miR-21 reporter -18%, JMJD2E inh -3%, Lamin A splicing inconclusive, Sfp PPTase inh -19% and ALDH1A1 inh 14µM*.
Screening O=S(=O)(NCCCNS(=O)(=O)c1c(F)cccc1F)c1ccc2c(c1)OCCO2 returned G9a inh 14%[2.33 µM].
Screening COc1ccc(OC)c(S(=O)(=O)N2Cc3ccccc3CC2C(=O)Nc2ccc(C(C)=O)cc2)c1 (stereo not given) returned miR-21 reporter -15% and G9a inh -11%[59 µM].
For Cc1ccc(NC(=O)NCc2c(-n3cccc3)sc3c2CCCC3)c(Cl)c1 the results were miR-21 reporter -6% and G9a inh -4%[59 µM].
For CCOCCCNC(=S)NCCCNc1nc2c(C)cc(C)cc2cc1C#N the results were miR-21 reporter -20%, G9a inh 14%[0.501 µM], JMJD2E inh inconclusive, Lamin A splicing inconclusive, Sfp PPTase inh inconclusive and ALDH1A1 inh inconclusive.
`c1ccc(-c2nnsc2-c2ccccc2)cc1` gave miR-21 reporter -6%, G9a inh 154% and Sfp PPTase inh 12%.
`Cc1cccc(NC(=O)/C(C#N)=C\c2cc(C)n(-c3ccc(C(=O)O)cc3)c2C)c1` gave miR-21 reporter -11%, G9a inh inconclusive, JMJD2E inh -29%, Sfp PPTase inh 7% and ALDH1A1 inh 3.2µM*.
`COc1ccccc1-c1nc(NC(C)=O)n[nH]1` gave miR-21 reporter 3%, G9a inh -50%[59 µM], JMJD2E inh -15%, Lamin A splicing -7%, Sfp PPTase inh -9% and ALDH1A1 inh 7%.
For O=C(c1ccc2c(c1)OCO2)C1CCCN(Cc2ccc3nsnc3c2)C1 (stereo not given) the results were miR-21 reporter -1%, JMJD2E inh inconclusive, Lamin A splicing inconclusive, Sfp PPTase inh 2% and ALDH1A1 inh inconclusive.
For Cc1nc(CCNC(=O)CC2C(=O)NCCN2Cc2ccccc2)nc2c1CCC2 (stereo not given) the results were miR-21 reporter -4%, G9a inh 50µM* and Sfp PPTase inh -4%.
COc1ccc(OC)c(N=C(C)C2=C(O)COC2=O)c1 was read as miR-21 reporter -3%, G9a inh 3.5µM*, JMJD2E inh -6%, Lamin A splicing -5%, Sfp PPTase inh 0% and ALDH1A1 inh 0%.
CNC(=O)c1ccc(Nc2nc(-c3ccccc3)nc3ccccc23)cc1 was read as miR-21 reporter 13%, G9a inh 50µM* and Sfp PPTase inh 2%.
Screening CC1CN(c2ccc([N+](=O)[O-])c(NCCOc3ccc(Cl)cc3)c2)CC(C)N1 (stereo not given) returned miR-21 reporter inconclusive, G9a inh 45µM* and Sfp PPTase inh inconclusive.
`Cc1cccc(C)c1N=Nc1c(C)cc(O)cc1C` gave miR-21 reporter -14%, G9a inh 35µM* and Sfp PPTase inh 6%.
Cn1c(SCC(=O)Nc2ccc3c(c2)oc2ccccc23)nnc1-c1ccccc1 was read as miR-21 reporter -7%, G9a inh 2µM*, JMJD2E inh inconclusive, Lamin A splicing 16%, Sfp PPTase inh -6% and ALDH1A1 inh 25µM*.
Screening Cc1nc(SCC(=O)N2c3ccccc3NC(=O)CC2C)c2c(C)c(C)sc2n1 (stereo not given) returned G9a inh 45µM*.
For O=c1c([N+](=O)[O-])c(N2CCCCCC2)c2ccccc2n1-c1ccccc1 the results were miR-21 reporter -11%, G9a inh 14%[59 µM], JMJD2E inh 5%, Lamin A splicing -10%, Sfp PPTase inh 11% and ALDH1A1 inh 2%.
`COc1ccccc1C(=O)COC(=O)CCCN=C1NS(=O)(=O)c2ccccc21` gave G9a inh -24%.
For Cc1cccc(C)c1NC(=O)C(=O)NCC(c1ccc2c(c1)OCO2)N1CCN(C)CC1 (stereo not given) the results were miR-21 reporter 3%, G9a inh 6%[59 µM] and Lamin A splicing 2%[46 µM].
For COCc1cc(=O)[nH]c(Nc2nc(C)c3ccccc3n2)n1 the results were miR-21 reporter -7%, G9a inh 8%[59 µM], JMJD2E inh 7%, Lamin A splicing -6%, Sfp PPTase inh 18% and ALDH1A1 inh 20µM*.
`Cc1ccc(NC(=O)CNC2CCCCC2)cc1Cl` gave miR-21 reporter -10%, G9a inh 15% and Sfp PPTase inh 5%.
Screening O=C(/C=C\NCC(=O)c1ccccc1)c1ccc(F)cc1 returned miR-21 reporter -28%, G9a inh 11µM*, JMJD2E inh -8%, Lamin A splicing -12%, Sfp PPTase inh 4% and ALDH1A1 inh 20µM*.
COc1ccc(N2CCN(C(=O)C3CCN(S(=O)(=O)c4cn(C)cn4)CC3)CC2)cc1 was read as miR-21 reporter -1%, G9a inh -18%[12.7 µM] and Lamin A splicing 4%[46 µM].
For COc1ccc2ccccc2c1CNCc1ccc(C)cc1 the results were miR-21 reporter 0%, G9a inh 50µM* and Sfp PPTase inh -22%.
For COc1ccc(C2C(C(C)=O)=C(O)C(=O)N2CCc2ccccc2)c(OC)c1 (stereo not given) the results were miR-21 reporter -6%, G9a inh inconclusive, JMJD2E inh -7%, Lamin A splicing -6%, Sfp PPTase inh 11% and ALDH1A1 inh 3%.
